Measured values published in paper PMC4336329 (PLoS ONE, 2015).
Among all 310,000 compounds or so, about 14,000 (4.5%) showed an effect of 50% or more. Effects have a minus sign here. The sample as a whole holds a higher share of strong results than the screen did.

These compounds were tested against human ether-à-go-go-related gene (hERG) potassium channel (human, UniProt Q12809) (assay: primary screen, population patch clamp on CHO cells stably expressing hERG; higher = less effect of the substance).
human ether-à-go-go-related gene (hERG) potassium channel, sequence (Q12809 whole entry, looked up): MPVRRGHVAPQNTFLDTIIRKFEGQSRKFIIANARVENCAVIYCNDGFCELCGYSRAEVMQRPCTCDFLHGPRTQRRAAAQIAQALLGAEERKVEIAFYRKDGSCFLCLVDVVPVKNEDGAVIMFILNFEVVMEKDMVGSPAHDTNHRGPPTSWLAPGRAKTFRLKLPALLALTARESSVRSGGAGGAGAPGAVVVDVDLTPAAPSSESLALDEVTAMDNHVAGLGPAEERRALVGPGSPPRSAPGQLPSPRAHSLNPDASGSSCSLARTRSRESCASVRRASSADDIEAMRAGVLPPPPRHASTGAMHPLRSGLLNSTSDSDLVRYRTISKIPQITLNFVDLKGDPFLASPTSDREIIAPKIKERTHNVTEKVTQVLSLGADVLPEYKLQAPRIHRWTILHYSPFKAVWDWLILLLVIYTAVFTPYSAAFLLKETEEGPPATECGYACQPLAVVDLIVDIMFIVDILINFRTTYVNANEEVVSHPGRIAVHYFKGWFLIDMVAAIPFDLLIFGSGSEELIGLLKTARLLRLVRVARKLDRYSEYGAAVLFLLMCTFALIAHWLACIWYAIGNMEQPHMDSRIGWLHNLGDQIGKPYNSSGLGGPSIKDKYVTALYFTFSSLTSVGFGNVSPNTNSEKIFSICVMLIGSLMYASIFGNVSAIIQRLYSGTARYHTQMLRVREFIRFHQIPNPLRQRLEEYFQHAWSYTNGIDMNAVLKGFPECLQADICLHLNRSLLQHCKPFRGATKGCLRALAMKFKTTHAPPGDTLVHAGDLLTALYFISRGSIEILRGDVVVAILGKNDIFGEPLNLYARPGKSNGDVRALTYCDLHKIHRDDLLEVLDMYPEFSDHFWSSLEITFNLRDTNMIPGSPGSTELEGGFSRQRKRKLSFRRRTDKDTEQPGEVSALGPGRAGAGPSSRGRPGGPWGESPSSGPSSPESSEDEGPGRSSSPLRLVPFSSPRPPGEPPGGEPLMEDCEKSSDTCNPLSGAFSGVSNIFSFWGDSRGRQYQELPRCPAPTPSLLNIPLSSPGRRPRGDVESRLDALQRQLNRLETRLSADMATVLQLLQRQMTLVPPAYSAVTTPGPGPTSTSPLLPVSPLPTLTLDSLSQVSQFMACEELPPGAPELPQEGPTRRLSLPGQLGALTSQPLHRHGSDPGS
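Also: peak tail current of the secondary pulse compared with the same well before compound.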

Row | Compound | hERG current change (%, negative = inhibition) at 10uM [%]
1 | O=C(CCn1cccc1)NC1CCCc2ccccc21 (stereo not shown) | 4.95
2 | COc1ccc(N2CCN(C(=O)c3cn(CC4CCCCC4)nn3)CC2)cc1 | -14.3
3 | COc1ccc(S(=O)(=O)N2CCCC(C(=O)N3CCCC3)C2)cc1OC (stereo not shown) | 4.14
4 | CCC(=O)N1CCN(c2ccccc2NC(=S)NC(=O)c2cccc([N+](=O)[O-])c2)CC1 | -69.9
5 | CN1C(=O)c2cccc3c(Br)ccc(c23)C1=O | -16.2
6 | O=C(Cn1ncc2c([nH]c3ccccc32)c1=O)NCCCN1CCN(c2ccccc2)CC1 | -21.5
7 | CC(C)NC(=O)C1CCN(C2CCN(C(=O)c3scc4c3CCCC4)CC2)CC1 | -1.4
8 | CC(=O)N1CCN(C(=O)c2cccc(S(=O)(=O)N3CCN(c4ccccc4)CC3)c2)CC1 | -16.5
9 | Cc1ccc(C)c(N(C(=O)CNC(=O)c2ccco2)C(C(=O)NC2CCCCC2)c2cccnc2)c1 (stereo not shown) | 15.3
10 | Cc1ccc(CN2CCN(CCCc3ccccc3)CC2CCO)cc1 (stereo not shown) | -76.4
11 | CCOC(=O)C1CCN(C(=O)c2sc3ncnc(N4CCC(C)CC4)c3c2C)CC1 | -73.2
12 | Cc1cc(/N=C/C=C2\N(C)c3ccccc3C2(C)C)n(CCC#N)n1 | -29.8
13 | CCC(C)C(NC=C1C(=O)OC(C)(C)OC1=O)C(=O)O (stereo not shown) | -4.97
14 | COc1cc(OC)cc(C(=O)N[C@H](C(=O)OCC(=O)Nc2cccc(F)c2)C(C)C)c1 | -5.55
15 | C=CCc1cccc(C2Nc3ccccc3C(=O)N2O)c1O (stereo not shown) | 7.52
16 | CCOC(=O)C1CCCN(c2nc3ccccc3nc2NS(=O)(=O)c2ccc(C)cc2)C1 (stereo not shown) | -44.8
17 | CC(C)c1csc(CN2CCC(CO)(Cc3cccc(F)c3)CC2)n1 | -17.3
18 | COc1ccc(-n2nc(C(=O)NCC(=O)NC3CCCCCC3)c3ccccc3c2=O)c(OC)c1 | 11.1
19 | O=C(Cc1cn(Cc2cccc(Cl)c2)c2ccccc12)N1CCCCCC1 | -4.89
20 | CCOc1cc(-c2nc(C)c(C(C)=O)n2O)ccc1OCC(=O)Nc1ccccc1 | -0.49

Row | Compound | hERG current change (%, negative = inhibition) at 10uM [%]
21 | CCOC(=O)CSC1=N/C(=C\c2ccc(OC)c(OC)c2)C(=O)N1C | -69.7
22 | O=C(O)Cn1c2c(c3ccccc31)CCCC2 | 7.39
23 | COc1ccc(S(=O)(=O)N2CCOCC2)cc1NC(=O)COc1ccccc1 | -40.5
24 | O=C(NCCCN1CCCC1)Nc1ccc(F)cc1 | 4.71
25 | COc1ccc(/C=C/C2=CCN(C)CC2)cc1.Cl | -19.7
26 | CCOC(=O)C1CCN(Cc2cccc(Oc3ccc(Cl)cc3)c2)CC1 | 3.3
27 | Cn1cc(CN2CCC(O)CC2)c(-c2ccc(Oc3ccccc3)cc2)n1 | -23.7
28 | CCCCCCN1C2=NCCN2c2ccccc21.Cl | -74
29 | CC(C)C[C@@H](CSc1ccc(Br)cc1)N1CCN(CC(C)C)CCC1=O | -68.6
30 | COC(=O)c1ccccc1NC(=S)NC(=O)c1ccc2c(c1)OCO2 | 32.6
31 | Cc1cc(C(=O)N/N=C/C=C/c2ccc(Br)cc2)n[nH]1 | 9.77
32 | COc1ccc(N2CCN(CC(=O)c3ccccc3)CC2)cc1 | 11
33 | CCOc1cc(N2CCOCC2)c(OCC)cc1NC(=O)C(C)(C)C | 17.4
34 | C=CCOC(=O)C1=C(C)NC(SCC(=O)N(CC)CC)=C(C#N)C1c1ccco1 (stereo not shown) | -51.3
35 | Cc1ccc(OCc2nc3ccccc3[nH]2)cc1 | -9.02
36 | Cc1ccc2nc(NC(=O)CSCC(=O)OCC(=O)c3ccc(Br)cc3)sc2c1 | 16.5
37 | COc1ccc(-c2noc(CCC(=O)NCCc3ccccc3)n2)cc1 | 20.9
38 | Nc1c(C(=O)NCCN2CCOCC2)c2nc3ccccc3nc2n1Cc1ccco1 | -68.8
39 | COc1ccc(-c2nn(C)c(=O)c3ccccc23)cc1NC(=O)Cn1nc(C)c2ccccc2c1=O | -57.5
40 | Cc1cc(NC(=O)C(C)SCC(=O)Nc2ccccc2N2CCCC2)no1 (stereo not shown) | 15.1

Row | Compound | hERG current change (%, negative = inhibition) at 10uM [%]
41 | COC(=O)c1cc(Br)ccc1OC(=O)c1cccnc1 | 7.06
42 | Cc1csc(NC(=O)CCC(=O)N(CC(=O)NC2CCCC2)c2ccccc2)n1 | -3.43
43 | CCN(CC)C(=O)C1CCCN(C(=O)CCn2nnnc2CN2CCOCC2)C1 (stereo not shown) | 17.7
44 | COc1ccc(N(CC(=O)N2CCN(Cc3ccccc3)CC2)S(C)(=O)=O)cc1 | -3
45 | COc1ccccc1C1CC(c2ccc(NS(C)(=O)=O)cc2)=NN1S(=O)(=O)c1ccccc1 (stereo not shown) | -69.6
46 | COc1ccc(Cn2c(O)c(C=Nc3ccc(O)cc3)c3ccccc3c2=O)cc1 | 1.27
47 | CCc1ccc2[nH]cc(C(=O)OCCOC)c(=O)c2c1 | 4.42
48 | CN(Cc1ccccc1)S(=O)(=O)c1ccc(NS(=O)(=O)Cc2ccccc2)cc1 | 0.139
49 | COc1ccc(NC(=O)C(=O)N/N=C/c2cccnc2)c(OC)c1 | 21.3
50 | O=C(COC(=O)c1ccc(O)cc1)NC1CCCCCC1 | 7.22
51 | O=C(CCC(=O)N1CCN(c2ccc(F)cc2)CC1)c1ccccc1 | -12.7
52 | O=S(=O)(c1cccc(-c2cn3cc(Cl)ccc3n2)c1)N1CCOCC1 | -23.1
53 | CC(=O)NCCC(=O)Nc1nc(-c2cccs2)c(-c2cccs2)s1 | -6.66
54 | CC1CN(CCc2ccccc2)c2nc3c(c(=O)n(CC(N)=O)c(=O)n3C)n2C1 (stereo not shown) | 2.53
55 | COCCCN1CCN(C2Cc3ccccc3Sc3ccc(Cl)cc32)CC1.O=C(O)/C=C\C(=O)O (stereo not shown) | -73.5
56 | COc1ccc(Cn2c(CCC(=O)Nc3ccccc3OC)nc3cccnc32)cc1 | -3.79
57 | CC(C(=O)N1CCc2ccccc21)N1CCN(Cc2ccc(Cl)cc2)CC1 (stereo not shown) | -67
58 | CC(C(=O)NCc1ccccc1)N1CCN(c2ccc(F)cc2)CC1 (stereo not shown) | -18.9
